# This is a sample that favours compounds with a hit; in the whole collection about 2.3% have one here.
# Mcl1-Noxa inh: Mcl-1/Noxa interaction inhibition; Q07820; TR-FRET Mcl-1/Noxa peptide binding, 2 h; inhibition, % at 21.7 µM; 220,000 tested, 1.5% active; AID 1022;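 active means compounds that cut the protein-peptide binding signal by more than 50% relative to plate controls in a single-dose test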;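 further: His-tagged Mcl-1 with rhodamine Noxa BH3 peptide and terbium anti-His antibody; 0% = Mcl-1 plus Noxa peptide wells and 100% = peptide-only wells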
# Bcl-xL primary: inhibitors of human Bcl-xL. GST-Bcl-xL / FITC-Bim BH3 peptide fluorescence polarization. Q07817. 320,000 tested, 0.7% active. inhibition, % at 10.9 µM. AID 2129;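 active means inhibition above the mean of all tested compounds plus 3 SD, cutoff set per campaign, cut at about 30% in these data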;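 further: 0% = DMSO wells and 100% = unlabeled Bim-BH3 peptide competitor; inhibitors lower millipolarization by displacing the labeled peptide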
# GLD-1 TGE inh: GLD-1-TGE RNA interaction inhibition (C. elegans). Q17339. purified GLD-1 + fluorescein TGE RNA, fluorescence polarization. inhibition, % at 5.96 µM. 320,000 tested, 0.44% active;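 active means percent inhibition above a per-plate cutoff, the plate mean of test compounds plus 3 SD, cut at about 30% in these data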;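 further: 0% = DMSO wells with GLD-1 and probe and 100% = wells lacking GLD-1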
# Target sequence (Q17339 whole entry, looked up): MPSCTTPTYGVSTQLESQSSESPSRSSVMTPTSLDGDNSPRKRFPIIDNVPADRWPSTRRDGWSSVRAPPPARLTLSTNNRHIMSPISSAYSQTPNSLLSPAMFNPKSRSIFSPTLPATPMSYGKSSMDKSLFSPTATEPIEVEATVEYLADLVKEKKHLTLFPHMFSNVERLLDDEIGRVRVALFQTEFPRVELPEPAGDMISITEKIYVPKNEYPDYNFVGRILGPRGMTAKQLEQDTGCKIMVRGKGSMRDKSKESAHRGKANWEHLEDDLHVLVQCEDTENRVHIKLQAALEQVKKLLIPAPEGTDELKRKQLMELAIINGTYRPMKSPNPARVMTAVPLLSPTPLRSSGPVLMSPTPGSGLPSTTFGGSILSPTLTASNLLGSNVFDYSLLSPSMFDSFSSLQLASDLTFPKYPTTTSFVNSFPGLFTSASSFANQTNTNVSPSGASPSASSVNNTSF
# Mcl1-Bid inh: disrupts binding of human Mcl-1 to Bid peptide; Q07820; 220,000 tested, 0.97% active; TR-FRET Mcl-1/Bid-Dy647 peptide binding, 1536-well; inhibition, % at 21.7 µM;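 active means compounds that cut the binding signal by more than half at the single screening dose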;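 further: His-tagged Mcl-1 with europium anti-His antibody binding Bid BH3 peptide; 0% = Mcl-1 plus peptide wells and 100% = peptide-only wells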
# MCL1-BIM inh: inhibitors of human MCL1 binding to BIM-BH3 peptide | Q07820 | GST-MCL1 / FITC-Bim-BH3 fluorescence polarization | inhibition, % at 10.9 µM | 320,000 tested, 0.68% active | AID 2057;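 active means inhibition above the mean inhibition of all tested compounds plus 3 SD, set per campaign, cut at about 40% in these data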;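 further: 0% = DMSO wells and 100% = unlabeled Bim-BH3 peptide control; higher means more loss of mP so more displacement of Bim peptide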
# Mcl-1 Bim block: disrupts Bim peptide binding to human Mcl-1; Q07820; inhibition, % at 10 µM; 190,000 tested, 0.1% active; Bead-based flow cytometry, Bim peptide-Mcl-1 binding; in the data active means inhibition above about 40%;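 further: 0% = no compound tracer wells and 100% = peptide blocker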
# GLD-1 TGE cf: GLD-1 TGE RNA interaction inhibition, confirmation; shares compounds with GLD-1 TGE inh; GLD-1/FL-TGE RNA fluorescence polarization, biochemical; inhibition, % at 5.96 µM; 550 tested, 10% active;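 active means average inhibition across triplicates above the hit cutoff set in the primary screen, cut at about 32% in these data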;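 further: 0% = GLD-1 with RNA probe and DMSO and 100% = wells lacking GLD-1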
# * hit, by the source's call; . = not tested or not shown.
SMILES,Mcl1-Noxa inh,Bcl-xL primary,GLD-1 TGE inh,Mcl1-Bid inh,MCL1-BIM inh,Mcl-1 Bim block,GLD-1 TGE cf
COc1cc(O)c(C(=O)/C=C/c2ccccc2)c(OC)c1,19.8,2.2,7.9,-50.0,0.7,.,.
O=C(NNc1cccc(Cl)n1)Nc1ccccc1,11.0,-1.3,4.0,-12.2,-6.3,2.0,.
CC(C)/C=C/C(=O)N1CCC(N2CCC(C(=O)NCc3ccccn3)CC2)CC1,.,28.0,34.9*,.,26.0,.,7.8
Cn1c(=O)c(/C=C/c2ccc(F)cc2)nc2ccccc21,15.9,.,.,-0.9,.,12.0,.
CNc1c(N)n(Cc2ccccc2)c(=O)[nH]c1=O,-22.0,37.4*,41.5*,-84.2,43.0*,0.0,29.8
Cn1c(N2CCCC2)nc2c1c(=O)[nH]c(=O)n2C,.,7.8,-1.9,.,10.2,.,.
COc1ccc(NC(=O)C(c2ccc(Cl)cc2)C(C)C)cn1 (stereo unspecified),.,35.7*,36.4*,.,26.4,.,29.5
CCOC(=O)C1CCN(S(=O)(=O)c2ccc3c4c2CC(=O)N4CC(C)S3)CC1 (stereo unspecified),.,-1.4,5.2,.,4.9,.,.
NC(=O)c1ccc(OCC(=O)N2CCNC2=O)cc1,.,.,4.4,.,.,.,.
CCCCNc1c(-c2ccc(SC(C)CC)cc2)nc2cnccn12 (stereo unspecified),.,.,43.0*,.,.,.,3.4
O=C(CNC(=O)c1ccncc1)N/N=C/c1ccccn1,11.0,5.2,5.1,-10.0,16.7,-3.0,.
Cc1noc(C)c1S(=O)(=O)N(CC(=O)NCCc1ccccc1)c1ccc(C(C)C)cc1,.,4.9,48.0*,.,0.6,.,0.6
CN1CCN(CP(=O)(N2CCOCC2)N2CCOCC2)CC1,-15.7,1.3,43.0*,-8.2,5.1,-10.0,-0.3
Fc1ccc(Br)cc1C1C=C(c2cccnc2)Nc2ncnn21 (stereo unspecified),-2.3,36.8*,34.1*,-7.5,38.3,-3.0,1.7
CCC(C(=O)NCc1ccc(F)cc1)N(Cc1cccs1)C(=O)c1snc(C(N)=O)c1N (stereo unspecified),.,2.9,-1.7,.,4.2,.,.
CCn1c2ccccc2c2cc(NC(=O)C(C)OC(=O)c3ccc(NC(=O)CC#N)cc3)ccc21 (stereo unspecified),.,-4.8,-12.7,.,-5.4,.,.
NC(=O)c1ccccc1NC(=O)/C=C/c1ccc(Cl)cc1,28.7,0.9,56.2*,5.0,5.1,0.0,-4.7
CCOC(=O)C1CCN(CC(=O)Nc2c(C(=O)OC)[nH]c3ccccc23)CC1,12.6,.,.,-32.8,.,-1.0,.
CCOc1ccc(CCN2CN(C3CCCCC3)CNC2=S)cc1OCC,10.4,3.0,3.7,-59.5,3.5,.,.
COC(=O)C(N)Cc1ccc(O)c(O)c1 (stereo unspecified),16.2,10.6,70.5*,-12.8,11.1,3.0,6.7
COc1ccccc1Oc1c(C)oc2c(CN3CCN(CCO)CC3)c(O)ccc2c1=O,-9.0,94.5*,61.4*,-13.7,112.5*,1.0,1.1
CCn1cc(CN2CCC(n3nccc3NC(=O)c3ccc4c(c3)OCO4)CC2)c(C)n1,.,0.3,3.8,.,-2.0,.,.
CC(CNC(=O)COc1ccc2c(c1)OCO2)c1ccccc1 (stereo unspecified),.,-0.3,3.0,.,-4.2,.,.
CC(C)C1=C2OC(N)=C(C#N)C(C#N)=C2C(C)CC1 (stereo unspecified),.,35.0*,38.6*,.,37.5,1.0,15.1
CCCCCCOc1ccc(C(=O)O)cc1C#N,9.4,3.2,40.3*,11.7,9.0,-3.0,-2.8
SMILES,Mcl1-Noxa inh,Bcl-xL primary,GLD-1 TGE inh,Mcl1-Bid inh,MCL1-BIM inh,Mcl-1 Bim block,GLD-1 TGE cf
O=C(O)Cn1c2c(c3ccccc31)CCCC2,7.2,39.4*,33.1*,-22.0,47.7*,1.0,25.0
O=C(c1ccco1)N(c1ccccn1)c1ccccn1,-9.5,4.1,-4.0,0.4,7.3,-2.0,.
CCOC(=O)CCC(=O)NCc1ccc2c(c1)cc(C)n2C,6.3,38.1*,30.9*,-32.2,44.1*,2.0,11.0
Nc1n[nH]c2cc(=O)n(-c3ccc(Cl)cc3)nc12,19.5,26.3,34.5*,-25.0,27.5,1.0,16.9
C/C(Cc1ccccc1)=N\NC(=O)CNC(=O)c1ccc(F)cc1,.,-0.1,3.3,.,0.3,.,.
COc1ccc(CNCCC(c2ccccc2)C2CCOC(C)(C)C2)cc1 (stereo unspecified),-2.7,3.4,48.8*,-19.8,-0.1,0.0,2.4
C[C@H]1CN([C@@H](C)CO)C(=O)Cc2cc(NC(=O)CCC(F)(F)F)ccc2O[C@H]1CN(C)CC1CC1,.,.,0.7,.,.,.,.
CCCNC(=O)c1onc(CSc2ccc(Cl)cc2)c1C(=O)NCCC(C)C,.,8.2,44.2*,.,10.5,.,-6.0
O=C(N/N=C/c1ccc2c(c1)OCO2)c1cc(-c2ccc(F)cc2)nc2ccccc12,4.7,2.5,-0.2,-4.8,-7.6,-2.0,.
Cc1ccccc1OC(=O)C1C(c2ccccc2)C(C(=O)O)C1c1ccccc1 (stereo unspecified),7.0,-2.1,38.8*,5.5,-6.8,-3.0,2.8
O=C(c1ccccc1C(=O)N1CCN(c2ccccc2)CC1)N1CCN(c2ccccc2)CC1,-4.1,46.1*,37.8*,-14.3,46.1*,-3.0,11.4
O=C(CS(=O)(=O)Cc1ccccc1)N1CCN(c2ccccc2F)CC1,.,0.8,-4.5,.,2.5,.,.
O=C1C=C(c2cccc(CO)c2)C[C@@H](c2ccc3c(c2)OCO3)C1,.,-2.7,-3.4,.,-1.5,.,.
Cc1cc(C)c(C2=CC(c3ccccc3)n3ncnc3N2)cc1C (stereo unspecified),.,5.1,8.6,.,-0.9,.,.
Cc1cc2n(n1)C(c1ccccc1)CC(c1ccc(Br)cc1)=N2 (stereo unspecified),18.7,13.1,52.7*,-35.3,4.2,-2.0,15.9
Cc1oc(/N=C/c2ccc3c(c2)OCO3)c(C#N)c1C,21.2,16.5,36.0*,-14.7,19.3,0.0,-3.2

# Screening results from PubChem.
